Measured values from PubChem BioAssay (NCATS).
Records with an inconclusive call do not appear. The source made the active and inactive calls. Calls follow the shape of the dose curve; as a rule, active = well fitted inhibition curve with a large enough effect; inconclusive = small, poorly fitted or top-dose-only effect; inactive = flat fitted curve, though single readings scatter.

Assay: High Content Imaging Cell-Based qHTS for Inhibitors of the mTORC1 Signaling Pathway in MEF (Tsc2-/-, p53-/-) Cells (AID 2666);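 also: percent of cells scored positive for phospho-rpS6 Ser235/236 immunostaining by imaging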
Conditions: at 38.3 µM (top of the series)
From the text: NIH Molecular Libraries Probe Production Centers Network [MLPCN]
NIH Chemical Genomics Center [NCGC]
Assay Submitter (PI): Blenis, John; Hoffman, Greg; Harvard University
NCGC Assay Overview: Thee mammalian target of rapamycin (mTOR) is an intracellular serine/threonine kinase Aberrant regulation of mTOR signaling plays a causative role in a number of human diseases, including cancer, benign tumors such as lymphangioleiomyomatosis (LAM) and Tuberous Sclerosis Complex (TSC), and metabolic diseases such as diabetes and obesity. This project aims to identify inhibitors of ribosomal protein S6 (rpS6) phosphorylation. The phosphorylation of rpS6 is a key event downstream of mTOR activation. The assay uses a phospho-specific antibody of phospho-rpS6 to detect inhibitors of mTOR activation. Mutations in the Tsc1 and Tsc2 genes are the underlying genetic lesions responsible for TSC, causing constitutive activation of the mTORC1 pathway and leading to profound effects on cell metabolism. Aberrant metabolism in cancer has recently received significant attention as a target to develop therapeutic agents in the treatment of cancer1. As Tsc2-/- cells have lost the ability to respond to energy and growth factor deprivation, these cells are unable to properly down regulate cellular biosynthetic processes in response to metabolic stress, and are thus extremely sensitive to glucose deprivation-induced death.2 A central goal of this project is to explore the unique cell survival and metabolic properties of cells with Tsc1 or Tsc2 by screening for compounds that selectively target the Tsc2-/- MEFs by screening both Tsc2-/- and WT MEF cell lines. We hope to better understand these aspects of TSC physiology in order to exploit them for therapeutic benefit.
NCGC IN Cell Assay Protocol:
For quantitative high throughput analysis of mTORC1 signaling, we developed a cell-based assay for immuno-fluorescence based detection of rpS6 phosphorylation on the Acumen Explorer that will be used a platform for the primary small molecule screen. Mouse embryonic fibroblasts (MEFs) are cultured in 1536-well plates using DMEM + 10% FBS. Twenty-four hrs after plating, test compounds (solubilized in DMSO) are delivered and incubated with the cells for 24 hrs at 37 degree Celsius. Following the incubation, media with compound is aspirated and the cells are fixed in 4% paraformaldehyde (PFA) containing PBS + 0.2% TX-100. Next, PFA is aspirated, cells are washed two times with PBS plus 0.2% TX-100 and the cells are blocked for 1 hr at room temperature (blocking buffer: LiCOR Blocking Buffer plus 0.2% TX-100). This is followed by aspiration and staining with Alexa-488 conjugated-phospho-rpS6 Ser235/236 antibody for 2 hours at room temperature (Cell Signaling Technology # 4803, 1:50 dilution in blocking buffer). Cells are washed two times with PBS plus 0.2% TX-100, and stained with 10 uM propidium iodide (PI) for 20-25 minutes for cell number measurement (1:500 dilution of Hoescht staining is also added for IN Cell imaging). Active wells which are selected (based on Acumen results) are imaged on the IN Cell 1000 (GE Healthcare) using the D360/40X and HQ480/40X excitation filters for the Hoechst and Alexa-488 cytoplasmic stains, respectively. The fluorescence emission filters used were HQ460/40M and HQ535/50M for the Hoechst and Alexa-488 cytoplasmic stains, respectively. The normalized phospho-S6 staining is calculated as the ratio of […] for the single concentration rapamycin control ([…] nM) and DMSO columns. […] Inhibition of the pathway is defined based on the normalized phospho-S6 intensity in rapamycin treated cells. Each treatment is reported as the % positive cells in the well, where thresholds are defined by selecting wells with the highest and lowest signal and differentiating between the % non-active and % active populations. […]

Row | Structure (SMILES) | outcome
1 | CC(C)(C)NCC(O)c1ccccc1Cl (stereo not given) | inactive
2 | CC(C)N(CCC(C(N)=O)(c1ccccc1)c1ccccn1)C(C)C (stereo not given) | inactive
3 | Cc1ncsc1CCCl | inactive
4 | CCCCC/C=C\C/C=C\C/C=C\C/C=C\CCCC(=O)NCC(=O)O | inactive
5 | O=C(O)CCCc1ccc(N(CCCl)CCCl)cc1 | inactive
6 | COc1ccc2c(c1OC)C(=O)O[C@H]2[C@@H]1c2cc3c(cc2CCN1C)OCO3 | inactive
7 | NCCc1ccc(O)cc1 | inactive
8 | O=c1[nH]oc2c1CCNC2 | inactive
9 | O=C(CCCN1CCC2(CC1)C(=O)NCN2c1ccccc1)c1ccc(F)cc1 | inactive
10 | CC(NC(C)(C)C)C(=O)c1cccc(Cl)c1 (stereo not given) | inactive
11 | O=P1(N(CCCl)CCCl)NCCCO1 (stereo not given) | inactive
12 | C=C(C)[C@H]1CN[C@H](C(=O)O)[C@H]1CC(=O)O | inactive
13 | CCC1(c2ccc(N)cc2)CCC(=O)NC1=O (stereo not given) | inactive
14 | CN1C(=O)CCS(=O)(=O)C1c1ccc(Cl)cc1 (stereo not given) | inactive
15 | CC(C)c1cccc(C(C)C)c1O | inactive
